Assay outcomes as filed in PubChem.
Sampled rows, rich in hits. Any-hit rate of the full collection: about 2.2%.
TWEAK-Fn14 inh = inhibitors of TWEAK-Fn14 signaling, primary screen, luciferase reporter cells, uHTS; inhibition, % at 10 µM; hit rate 2% among 360,000; AID 1159606, 2016; TWEAK-stimulated Fn14 reporter cells, luciferase luminescence, 8 h; in the data active = inhibition above about 50%
LGR2 antag = inhibitors of bursicon-induced LGR2 CRE-luciferase signal, primary screen, cell-based, HEK293, CRE-luciferase reporter, bursicon stimulation. Drosophila bursicon receptor LGR2 (rickets). bursicon-stimulated, 4 h. inhibition, % at 9.99 µM. hit rate 0.35% among 380,000. AID 720647, 2013;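 active = drop in luminescence signal, shown as inhibition above about 50% in the replicate tests, limit read from the data, passing the limit was not always enough; inconclusive = probably only some replicates passing the limit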;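 also: agonist challenge used bursicon conditioned medium at about half maximal strength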
TROY signal inh = inhibitors of TROY-driven NF-kB signaling, primary screen, Q293 LMP1-TROYcd cells, NF-kB luciferase, uHTS; Q293 LMP1-TROYcd NF-kB luciferase reporter, 4 h; inhibition, % at 10 µM; hit rate 0.98% among 360,000;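 active = compounds whose plate-normalised and pattern-corrected inhibition of the luciferase reporter signal at the single screening dose is 50% or more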
HSP90 refold inh = HSP90 inhibitors, primary screen, cell lysate, luminescence; Rabbit reticulocyte lysate, luciferase refolding luminescence, 3 h; inhibition, % at 5.6 µM; hit rate 0.91% among 290,000; AID 1789, 2009;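 active = inhibition above the screen-wide mean plus 3 SD, computed separately per campaign, cut at about 16% in these data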;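 also: 0% = DMSO wells and 100% = 60 µM geldanamycin wells; inhibitors lower the luminescence because luciferase stays unfolded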
* = called active by the depositor; ? = inconclusive; nt = no result given.

SMILES	TWEAK-Fn14 inh	LGR2 antag	TROY signal inh	HSP90 refold inh
Cc1ccc(S(=O)(=O)c2ncccc2[N+](=O)[O-])cc1	95*	40	53*	14
CCCN(C)C[C@@H]1OCCCC[C@@H](C)Oc2ccc(NS(=O)(=O)c3ccc(C)cc3)cc2C(=O)N([C@H](C)CO)C[C@H]1C	nt	6	nt	nt
Fc1nc(F)c(F)c(NCCCNc2c(F)c(F)nc(F)c2F)c1F	10	9	50*	-6
Cc1nc(NCC2CCCO2)c2oc3ccccc3c2n1 (stereo not given)	-4	nt	-1	-6
Cc1ccccc1NC(=S)N(Cc1cccnc1)Cc1ccco1	60*	-5	-20	3
COc1ccc2c3c(n(C)c2c1)[C@@H](CO)N(C(=O)c1cccnc1)CC31CN(C)C1	nt	1	nt	nt
Nc1ccc(Oc2cccc(Oc3ccc(N)cc3)c2)cc1	82*	-15	60*	-2
Cc1cc(C(=O)Nc2cccc3c2O[C@@H](CN(C)C(=O)Nc2c(C)noc2C)[C@H](C)CN([C@@H](C)CO)C3=O)n(C)n1	nt	2	nt	nt
Cc1cc(C)c(S(=O)(=O)Nc2cc(SCC(=O)O)c(O)c3ccccc23)cc1C	nt	nt	nt	-3
COc1cc(OC)c2c(-c3cccc(-c4ccc(N(C)C)cc4)c3)cc(=O)oc2c1	52*	-6	44	nt
Cc1snc(S(=O)(=O)/C(C#N)=N\Nc2ccccc2)c1C#N	-1	4	-1	-2
Cc1cccc(-c2cc(NC=O)c3ncc(-c4cccc(C(=O)N(C)C)c4)n3c2)c1	16	-6	5	nt
CCC(=O)N(C)C[C@@H]1Oc2cc(C#CCC3CCCC3)ccc2S(=O)(=O)N([C@H](C)CO)C[C@@H]1C	nt	13	nt	nt
O=C(O)/C=C/c1ccc(S(=O)(=O)Nc2ccc(OCc3ccccc3)cc2)cc1	14	3	34	-3
O=[N+]([O-])c1cccc(NC(=S)Nc2nc(-c3ccccc3Cl)cs2)c1	56*	22	40	5
CCN(C[C@H]1N[C@@](CC)(C(=O)OC)[C@H]2C(=O)N(C)C(=O)[C@@H]12)S(=O)(=O)c1ccc(C(C)(C)C)cc1	54*	-2	-3	nt
O=c1c2ccccc2cnn1-c1nc2ccccc2[nH]1	97*	100*	89*	92*
CC(C)CC(=O)NCCNC(=O)c1cc(OCC(F)(F)F)ccc1OCC(F)(F)F	76*	nt	nt	5
O=C(Nc1ccccc1F)N[C@@H]1CC[C@H](CCNS(=O)(=O)c2ccc(F)cc2)O[C@H]1CO	nt	21	nt	nt
CCOC(=O)/C(=C\c1ccccc1)C(=O)c1cc(C(C)=O)c(Nc2ccccc2)s1	70*	nt	34	4
COc1ccc(-c2csc(NC(=O)c3ccccc3NS(=O)(=O)c3ccc(C)cc3)n2)cc1	93*	33	70*	0
CCCCCC(=O)Nc1nc(C)c(-c2csc(Nc3cc(Cl)ccc3C)n2)s1	-14	-6	13	0
O=C(/C=C/c1ccc(NC(=O)c2ccccc2-c2ccccc2C(=O)O)cc1)c1ccccc1	59*	-1	-21	0
C/C=C/c1cnc2c(c1)C(=O)N([C@@H](C)CO)C[C@@H](C)[C@H](CN(C)S(=O)(=O)c1ccccc1)O2	nt	10	nt	nt
COc1cc2sc(NC(=O)c3ccco3)nc2cc1Cl	-15	-36	-72	2
SMILES	TWEAK-Fn14 inh	LGR2 antag	TROY signal inh	HSP90 refold inh
Cc1nnc(SCC(=O)Nc2ccc(-c3nc4ccccc4s3)cc2)s1	77*	nt	55*	-6
Cc1cccc(C)c1OCC(=O)NNC(=O)c1ccoc1C	51*	nt	nt	-2
C[C@@H]1CN([C@@H](C)CO)C(=O)c2cc(-c3ccncc3)cnc2O[C@H]1CN(C)C(=O)NC1CCCC1	nt	13	nt	nt
COc1ccc(Nc2nnc(SCC(=O)/C=C3/N(C)c4ccccc4C3(C)C)s2)cc1	71*	4	37	4
CCCN1[C@@H]2c3ccc(C4=CCCC4)c(=O)n3C[C@@H]2[C@@H](CO)[C@@H]1C(=O)NCC	nt	5	nt	nt
O=C(C[C@@H]1CC[C@@H](NC(=O)c2ccncc2)[C@H](CO)O1)NCCc1ccncc1	nt	17	nt	nt
O=Nc1ccc(O)c2ncccc12	55*	-10	-14	7
C[C@H](CO)N1C[C@H](C)[C@@H](CN(C)C(=O)c2cnccn2)Oc2cc(C#CC3CC3)ccc2S1(=O)=O	nt	-11	nt	nt
COc1cc(OC)nc(-n2ncc(Br)c(Br)c2=O)n1	103*	103*	63*	-2
COc1ccc(CN(C)C[C@@H]2OCCCC[C@H](C)Oc3ccc(NC(=O)Nc4ccc5c(c4)OCO5)cc3C(=O)N([C@H](C)CO)C[C@@H]2C)cc1	nt	6	nt	nt
Cc1nc(N2CCN(Cc3ccccc3)CC2)nc2c1CCC2	60*	8	12	0
COc1ccc2c3c(n(C)c2c1)[C@H](CO)NCC31CCN(S(=O)(=O)c2cccc(F)c2)CC1	nt	-10	nt	nt
CC(=O)c1ccc(N=Nc2ccc(N(C)C)cc2)cc1	104*	nt	54*	5
CSC(=Nc1ccccc1)N=C(SCc1ccccc1)N(C)C	80*	76*	45	nt
Oc1ccc(/C=N/NC(=S)Nc2cccnc2)c(O)c1O	50*	4	-17	4
Cn1nnnc1Sc1ncnc2scc(-c3ccc(Br)cc3)c12	88*	100*	60*	nt
O=C(CSc1nn(-c2ccccc2)c(=S)s1)Nn1cnnc1	2	nt	-15	3
COc1ccc(NC(=O)Nc2ccc3c(c2)CC(=O)N([C@H](C)CO)C[C@H](C)[C@@H](CN(C)Cc2ccc(C(=O)O)cc2)O3)cc1	nt	-22	nt	nt
O=C(C[C@@H]1C[C@H]2c3cc(NC(=O)c4ccc5c(c4)OCO5)ccc3O[C@H]2[C@H](CO)O1)NCc1cccnc1	nt	4	nt	nt
Cc1ccc2cc(CN(Cc3ccco3)C(=O)NCc3ccccc3)c(=O)[nH]c2c1C	22	nt	50*	3
O=[N+]([O-])c1ccc(N=Nc2ccc(O)c3ccccc23)cc1	69*	nt	33	nt
C[C@H](CO)N1C[C@H](C)[C@H](CN(C)Cc2ccc(C(=O)Nc3ccccc3N)cc2)Oc2ccc(NC(=O)CCN3CCOCC3)cc2C1=O	nt	-16	nt	nt
COc1ccc(-c2nc(NC(=O)c3cc(C(C)(C)C)nn3C)sc2C)cc1	68*	nt	30	3
CN(c1ccccc1)S(=O)(=O)c1cccc(NC(=O)c2ccc3ncsc3c2)c1	76*	8	63*	2
O=C1C=CC(=Nc2ccc3c(c2)Cc2ccccc2-3)O1	29	-28	65*	nt
CCCC#Cc1ccc([C@H]2[C@@H](CO)N(C(C)=O)[C@@H]2CNC(=O)C2CCCC2)cc1	nt	-5	nt	nt
O=C(c1ccsc1)N1CCCC(N2CCN(c3ccccc3F)CC2)C1 (stereo not given)	95*	0	-9	4
CCC(C)c1ccc(C(C)NC(=S)NCc2ccc(F)cc2)cc1 (stereo not given)	6	7	40	0
CCNc1ccc(C(=O)N/N=C/c2c(C)nn(-c3ccccc3)c2N2CCCC2)cc1[N+](=O)[O-]	31	7	8	-4
